{"source": "PubChem BioAssay (EPA / NIEHS)", "note": "Inconclusive results are not listed. Activity calls are given as the source filed them. The calls were made as follows: active = hit-call score of the fitted dose curve at least 0.9, where 1 is the maximum; inconclusive = response in the unintended direction; inactive = score below 0.9.", "data": [{"molecular_target": "Glycogen synthase kinase-3 beta (Homo sapiens) (UniProt P49841)", "sequence (P49841 whole entry, looked up)": "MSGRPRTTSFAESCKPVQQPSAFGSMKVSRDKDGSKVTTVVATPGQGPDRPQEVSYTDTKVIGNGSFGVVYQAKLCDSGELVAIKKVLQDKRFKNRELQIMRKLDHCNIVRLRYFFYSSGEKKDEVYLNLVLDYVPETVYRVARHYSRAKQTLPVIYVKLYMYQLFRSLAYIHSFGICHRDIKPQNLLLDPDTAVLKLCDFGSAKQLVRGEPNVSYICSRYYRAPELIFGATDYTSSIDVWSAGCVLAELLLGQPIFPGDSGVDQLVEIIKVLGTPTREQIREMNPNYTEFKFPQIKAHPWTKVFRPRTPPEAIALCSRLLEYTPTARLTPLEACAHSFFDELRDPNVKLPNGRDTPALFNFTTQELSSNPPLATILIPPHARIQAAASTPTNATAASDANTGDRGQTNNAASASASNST", "assay": "NVS_ENZ_hGSK3b: NovaScreen (NVS) Enzymatic Assay for human Glycogen Synthase Kinase-3 beta (GSK3b) (AID 2283165)", "experimental": "NVS_ENZ_hGSK3b is a biochemical, single-readout assay that uses extracted gene-proteins in a cell-free assay. Measurements were taken 1 hour after chemical dosing in a 384-well plate.NVS_ENZ_hGSK3b is one of one assay component(s) measured or calculated from the NVS_ENZ_hGSK3b assay. It is designed to make measurements of enzyme activity, a form of enzyme reporter, as detected with fluorescence intensity signals by Fluorescence and electrophoretic mobility shift technology.Data from the assay component NVS_ENZ_hGSK3b was analyzed into 1 assay endpoint. This assay endpoint, NVS_ENZ_hGSK3b, was analyzed in the positive analysis fitting direction relative to DMSO as the negative control and baseline of activity. Using a type of enzyme reporter, loss-of-signal activity can be used to understand changes in the enzymatic activity as they relate to the gene GSK3B. Furthermore, this assay endpoint can be referred to as a primary readout, because this assay has produced multiple assay endpoints where this one serves a enzymatic activity function. To generalize the intended target to other relatable targets, this assay endpoint is annotated to the kinase intended target family, where the subfamily is serine/threonine kinase.\nBinding assays used specific radioligands (tritiated, iodinated) with non-radioactive competitive displacement ligands in agonist or antagonist protocols (as indicated) and various reference compounds and inhibitors to titrate specific binding to receptors and transporters. Most enzyme assays (CYPs, kinases, phosphatases, proteases, HDACs) used recombinant protein and specific substrates (fluorescence mostly, some colorimetric and radioactive) and inhibitors, followed by a biochemical separation of substrate and product. All assays for the biochemical HTS were initially run in duplicate at a single concentration (10 uM for CYP450 assays and 25 uM for all others). Assay-chemical combinations meeting a pre-defined threshold (e.g., 30% inhibition and other criteria defined below) were then run in singleton concentration-response format with maximum concentration of 20 uM for CYPs and 50 uM for all others. Each assay was run with positive and negative controls, and concurrent controls on every plate. The follow-up (secondary) screen tested active chemical-pairs in concentration series, as well as a few additional assays not tested in the primary screen, some selected negative inactives, and several cases re-run in the concentration series for confirmatory purposes.", "values": [{"smiles": "CN(C)c1ccccc1", "outcome": "inactive"}, {"smiles": "CCN(CC)N=O", "outcome": "inactive"}, {"smiles": "OCCCl", "outcome": "inactive"}, {"smiles": "CCOC(=O)[C@]1(c2ccccc2)Oc2ccccc2[C@@H]1N", "outcome": "inactive"}, {"smiles": "Cc1cccc(N)c1N", "AC50": "27.9 µM (active)"}, {"smiles": "CCN(CC)CCO", "outcome": "inactive"}, {"smiles": "CCNS(=O)(=O)C(F)(F)C(F)(F)C(F)(F)C(F)(F)C(F)(F)C(F)(F)C(F)(F)C(F)(F)F", "outcome": "inactive"}, {"smiles": "CC(O)CCO", "note": "(stereo unspecified)", "outcome": "inactive"}, {"smiles": "Cc1ccc([N+](=O)[O-])cc1", "outcome": "inactive"}, {"smiles": "Nc1ccc(Cc2ccc(N)cc2)cc1", "outcome": "inactive"}, {"smiles": "O=C(Oc1ccc(Br)cc1)N1CCN2CCC1CC2", "outcome": "inactive"}, {"smiles": "CN(C)[C@@H]1C(=O)C(C(N)=O)=C(O)[C@@]2(O)C(=O)C3=C(O)c4c(O)cccc4[C@@](C)(O)[C@H]3C[C@@H]12", "AC50": "25 µM (active)"}, {"smiles": "CN(C)c1ccc(C(=O)c2ccc(N(C)C)cc2)cc1", "outcome": "inactive"}, {"smiles": "Clc1ccccc1Cl", "outcome": "inactive"}, {"smiles": "Nc1ccc(N=Nc2ccccc2)cc1", "outcome": "inactive"}, {"smiles": "O=[N+]([O-])C(Br)(CO)CO", "outcome": "inactive"}]}]}
